Source: paper PMC7826789 (International Journal of Molecular Sciences, 2021)

Key:
Conditions in all cases: Compound Concentration (nM):1000
LRRK2 = tested on: LRRK2
LTK = tested on: LTK
LYN = tested on: LYN
LZK = tested on: T1, LZK
T1 construct: gene MAP3K13

MAK = tested on: MAK
MAP3K15 = tested on: MAP3K15
MAP3K1 = tested on: MAP3K1
MAP3K2 = tested on: MAP3K2
MAP3K3 = tested on: MAP3K3
MAP3K4 = tested on: MAP3K4
MAP4K2 = tested on: MAP4K2
MAP4K3 = tested on: MAP4K3
MAP4K4 = tested on: MAP4K4
MAP4K5 = tested on: MAP4K5
MAPKAPK2 = tested on: MAPKAPK2
MAPKAPK5 = tested on: MAPKAPK5
MARK1 = tested on: MARK1
MARK2 = tested on: MARK2
MARK3 = tested on: MARK3
MARK4 = tested on: MARK4
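Further: KINOMEscan scanMAX binding as percent activity remaining versus control; lower means stronger binding.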

Row | SMILES | Percent Control (LRRK2) | Percent Control (LTK) | Percent Control (LYN) | Percent Control (LZK) | Percent Control (MAK) | Percent Control (MAP3K15) | Percent Control (MAP3K1) | Percent Control (MAP3K2) | Percent Control (MAP3K3) | Percent Control (MAP3K4) | Percent Control (MAP4K2) | Percent Control (MAP4K3) | Percent Control (MAP4K4) | Percent Control (MAP4K5) | Percent Control (MAPKAPK2) | Percent Control (MAPKAPK5) | Percent Control (MARK1) | Percent Control (MARK2) | Percent Control (MARK3) | Percent Control (MARK4)
1 | C[C@@H](Oc1cc(-n2cnc3ccc(OC4CCN(C)CC4)cc32)sc1C(N)=O)c1ccccc1Cl [GSK579289A] | 77% | 24% | 93% | 78% | 100% | 95% | 41% | 83% | 65% | 67% | 24% | 93% | 49% | 36% | 100% | 100% | 85% | 77% | 80% | 89%
2 | CCS(=O)(=O)c1ccc(OC)c(Nc2ncc(-c3cccc(F)c3)o2)c1 [GW621970X] | 90% | 100% | 36% | 100% | 100% | 95% | 80% | 100% | 100% | 100% | 91% | 100% | 100% | 100% | 92% | 94% | 96% | 100% | 100% | 92%
3 | COc1cc2ncnc(Nc3ccc4c(cnn4Cc4ccccc4)c3)c2cc1OC.Cl [GW282449A] | 100% | 46% | 46% | 100% | 100% | 98% | 84% | 100% | 100% | 100% | 93% | 95% | 100% | 88% | 72% | 88% | 100% | 100% | 100% | 100%
4 | Cl.O=C(Nc1ccc(Oc2ccc3[nH]c(NC(=O)c4ccco4)nc3c2)cc1)Nc1cc(C(F)(F)F)ccc1F [GW683134A] | 28% | 6.2% | 29% | 100% | 100% | 90% | 53% | 100% | 85% | 86% | 85% | 83% | 95% | 84% | 94% | 100% | 100% | 100% | 82% | 100%
5 | COc1cc(C=NNc2ncnc3c2cnn3-c2ccccc2)ccc1O [GW513184X] | 100% | 100% | 74% | 98% | 78% | 100% | 100% | 99% | 73% | 100% | 89% | 100% | 66% | 94% | 100% | 97% | 97% | 90% | 100% | 93%
6 | COc1cc(N2CCN(C(C)C)CC2)ccc1Nc1nc(Nc2ccc(F)cc2C(=O)NC[C@@H](O)CO)c2cc[nH]c2n1 [GSK1392956A] | 12% | 66% | 92% | 100% | 100% | 93% | 86% | 100% | 88% | 94% | 91% | 100% | 94% | 96% | 85% | 94% | 90% | 59% | 86% | 100%
7 | CCc1ccc(Oc2nccc(-c3c(-c4ccc(F)cc4)ncn3C3CCNCC3)n2)cc1 [SB-242719] | 100% | 95% | 100% | 95% | 100% | 91% | 67% | 98% | 66% | 93% | 40% | 87% | 69% | 53% | 91% | 96% | 69% | 77% | 61% | 100%
8 | CC1=C(C(=O)Nc2ccc3[nH]ncc3c2)C(c2ccc(Cl)c(Cl)c2)CC(=O)N1 (centres unmarked) [GSK299115A] | 96% | 84% | 100% | 79% | 100% | 84% | 76% | 85% | 85% | 100% | 79% | 79% | 73% | 75% | 96% | 100% | 100% | 100% | 78% | 100%
9 | COc1ccc2[nH]c3c4[nH]c5ccc(OC)cc5c4c4c(c3c2c1)C(=O)NC4=O [GW296115X] | 2.8% | 58% | 69% | 77% | 82% | 64% | 71% | 85% | 59% | 100% | 75% | 73% | 2.7% | 51% | 100% | 90% | 100% | 71% | 83% | 100%
10 | COc1cccc(-c2c[nH]c3c(N/N=C/c4ccncc4)ncnc23)c1 [GW814408X] | 100% | 98% | 50% | 93% | 100% | 100% | 92% | 65% | 57% | 100% | 78% | 93% | 65% | 68% | 100% | 100% | 89% | 100% | 100% | 99%
11 | COc1cc2ncn(-c3cc(O[C@H](C)c4ccccc4Cl)c(C(N)=O)s3)c2cc1OC [GSK237701A] | 70% | 26% | 81% | 70% | 100% | 100% | 2.6% | 84% | 83% | 100% | 50% | 33% | 90% | 7.5% | 100% | 100% | 77% | 100% | 100% | 74%
12 | Cc1cc(O)cc(C)c1/C=C/c1cncc(C(N)=O)c1 [GW435821X] | 81% | 100% | 38% | 100% | 100% | 100% | 65% | 79% | 59% | 100% | 56% | 81% | 100% | 100% | 100% | 100% | 100% | 100% | 91% | 78%
13 | COc1cc(C)c(N(C)C(=O)CN(C)C)cc1Nc1nc(Nc2cccc(F)c2C(N)=O)c2cc[nH]c2n1 [GSK2219385] | 11% | 74% | 100% | 80% | 100% | 98% | 83% | 93% | 67% | 90% | 100% | 100% | 100% | 100% | 83% | 92% | 100% | 95% | 89% | 89%
14 | Nc1ncnc2occ(-c3ccc(NC(=O)Nc4cc(C(F)(F)F)ccc4F)cc3)c12 [GW770249X] | 77% | 4.5% | 29% | 100% | 100% | 100% | 51% | 91% | 91% | 94% | 27% | 29% | 56% | 11% | 100% | 100% | 83% | 94% | 71% | 94%
15 | CCS(=O)(=O)c1ccc(OC)c(Nc2ncc(-c3cccc(OC)c3)o2)c1 [GW580509X] | 100% | 100% | 53% | 100% | 100% | 100% | 68% | 100% | 100% | 100% | 89% | 100% | 100% | 100% | 96% | 100% | 100% | 100% | 100% | 99%
16 | NS(=O)(=O)c1ccc(N/N=C2\C(=O)Nc3ccc(-c4cnco4)cc32)cc1 [GW276655] | 44% | 100% | 100% | 62% | 100% | 75% | 100% | 79% | 74% | 82% | 80% | 85% | 62% | 84% | 100% | 100% | 44% | 85% | 100% | 68%
17 | Cl.O=S1CCN(Cc2ccc(-c3ccc4ncnc(Nc5ccc(OCc6ccccc6)c(F)c5)c4c3)o2)CC1 [GW576924A] | 98% | 100% | 100% | 100% | 100% | 94% | 81% | 100% | 100% | 100% | 100% | 100% | 91% | 100% | 80% | 98% | 91% | 100% | 100% | 89%
18 | NS(=O)(=O)c1ccc(N/N=C2\C(=O)Nc3ccc(C(=O)NCc4ccncc4)cc32)cc1 [GW300657X] | 69% | 100% | 81% | 72% | 100% | 80% | 67% | 87% | 72% | 99% | 84% | 99% | 88% | 96% | 100% | 89% | 100% | 91% | 63% | 91%
19 | CN(C)CCNC(=O)Nc1ccc(N(C)c2ccnc(Nc3ccc(CS(C)(=O)=O)cc3)n2)cc1.Cl [GW830900A] | 83% | 100% | 100% | 75% | 100% | 100% | 82% | 69% | 84% | 99% | 80% | 69% | 66% | 77% | 100% | 93% | 84% | 67% | 55% | 100%
